# Experimental data from PubChem BioAssay.
# “And” between values parts separate entries of the source, which are not always exact repeats. Equal entries are not always repeated. The source made the active and inactive calls.
# Columns and labels:
# [1] = small molecules captured by biotinylated probe aFSTL3 – biochemical, small-molecule microarray, fluorescence 635/667, stem cell growth factor project, primary screen (AID 1064); conditions: higher = more signal;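 further: measures binding of the biotinylated anti-FSTL3 antibody to printed compounds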
# [2] = binders from COS7 lysate, DM2A8 probe, primary screen, torsin A project, cell lysate, small-molecule microarray, fluorescence 635/667 (AID 1065); conditions: higher = more signal, COS7 lysate expressing mutant human TOR1A
# [3] = small molecules captured by biotinylated probe aFGF2 – biochemical, small-molecule microarray, fluorescence 635/667, stem cell growth factor project, primary screen (AID 1067); conditions: higher = more signal;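 further: measures binding of biotinylated aFGF2 protein to printed compounds on slides; z-score merges feature fluorescence and signal-to-noise across triplicate slides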
# [4] = small molecules captured by biotinylated probe aFGF10 – biochemical, small-molecule microarray, fluorescence 635/667, stem cell growth factor project, primary screen (AID 1071); conditions: higher = more signal;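 further: score merges 667 nm spot intensity and signal to noise from triplicate slides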
# [5] = target: Neurogenic locus notch homolog protein 2 (Homo sapiens) (UniProt Q04721); assay: small molecules binding Notch2 protein – biochemical, small-molecule microarray, 635 nm fluorescence, stem cell growth factors, primary screen (AID 1073); conditions: higher = more signal
# [6] = target: Pro-neuregulin-1, membrane-bound isoform (Homo sapiens) (UniProt Q02297); assay: small molecules binding neuregulin-1 protein – biochemical, small-molecule microarray, fluorescence 635/667, psychiatric disease protein project, primary screen (AID 1075); conditions: NRG1 binding, 635 nm fluorescence, higher = more signal;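 further: score combines 667 nm spot fluorescence with signal to noise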
# [7] = system: Neuregulin-1 EGF-like domain; assay: small molecules binding NRG1 EGF domain – biochemical, small-molecule microarray, 635 nm fluorescence, primary screen (AID 1081); conditions: higher = more signal;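 further: binding of the protein to compounds printed on small-molecule microarray slides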
# [8] = FRG1 expression reporter modulators in myotubes – cell-based, C2C12 myotubes, firefly/Renilla luciferase, luminescence, FRG1 inhibition for FSHD, primary screen (AID 1084); conditions: FRG1 promoter luciferase, higher = more signal, called active from +8 up or from −8 down
# [9] = small molecules captured by biotinylated probe aFST – biochemical, small-molecule microarray, fluorescence 635/667, stem cell growth factor project, primary screen (AID 1086); conditions: higher = more signal;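 further: score merges 667 nm fluorescence with signal-to-noise of each printed compound spot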
# [10] = binders of probe aHhip on microarray, primary screen, stem cell growth factor project, biochemical, small-molecule microarray, fluorescence 635/667 (AID 1087); conditions: higher = more signal;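 further: score merges spot fluorescence at 667nm with spot signal to noise ratio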
# Chain of Neurogenic locus notch homolog protein 2 (Homo sapiens) (Q04721 whole entry, looked up, canonical isoform): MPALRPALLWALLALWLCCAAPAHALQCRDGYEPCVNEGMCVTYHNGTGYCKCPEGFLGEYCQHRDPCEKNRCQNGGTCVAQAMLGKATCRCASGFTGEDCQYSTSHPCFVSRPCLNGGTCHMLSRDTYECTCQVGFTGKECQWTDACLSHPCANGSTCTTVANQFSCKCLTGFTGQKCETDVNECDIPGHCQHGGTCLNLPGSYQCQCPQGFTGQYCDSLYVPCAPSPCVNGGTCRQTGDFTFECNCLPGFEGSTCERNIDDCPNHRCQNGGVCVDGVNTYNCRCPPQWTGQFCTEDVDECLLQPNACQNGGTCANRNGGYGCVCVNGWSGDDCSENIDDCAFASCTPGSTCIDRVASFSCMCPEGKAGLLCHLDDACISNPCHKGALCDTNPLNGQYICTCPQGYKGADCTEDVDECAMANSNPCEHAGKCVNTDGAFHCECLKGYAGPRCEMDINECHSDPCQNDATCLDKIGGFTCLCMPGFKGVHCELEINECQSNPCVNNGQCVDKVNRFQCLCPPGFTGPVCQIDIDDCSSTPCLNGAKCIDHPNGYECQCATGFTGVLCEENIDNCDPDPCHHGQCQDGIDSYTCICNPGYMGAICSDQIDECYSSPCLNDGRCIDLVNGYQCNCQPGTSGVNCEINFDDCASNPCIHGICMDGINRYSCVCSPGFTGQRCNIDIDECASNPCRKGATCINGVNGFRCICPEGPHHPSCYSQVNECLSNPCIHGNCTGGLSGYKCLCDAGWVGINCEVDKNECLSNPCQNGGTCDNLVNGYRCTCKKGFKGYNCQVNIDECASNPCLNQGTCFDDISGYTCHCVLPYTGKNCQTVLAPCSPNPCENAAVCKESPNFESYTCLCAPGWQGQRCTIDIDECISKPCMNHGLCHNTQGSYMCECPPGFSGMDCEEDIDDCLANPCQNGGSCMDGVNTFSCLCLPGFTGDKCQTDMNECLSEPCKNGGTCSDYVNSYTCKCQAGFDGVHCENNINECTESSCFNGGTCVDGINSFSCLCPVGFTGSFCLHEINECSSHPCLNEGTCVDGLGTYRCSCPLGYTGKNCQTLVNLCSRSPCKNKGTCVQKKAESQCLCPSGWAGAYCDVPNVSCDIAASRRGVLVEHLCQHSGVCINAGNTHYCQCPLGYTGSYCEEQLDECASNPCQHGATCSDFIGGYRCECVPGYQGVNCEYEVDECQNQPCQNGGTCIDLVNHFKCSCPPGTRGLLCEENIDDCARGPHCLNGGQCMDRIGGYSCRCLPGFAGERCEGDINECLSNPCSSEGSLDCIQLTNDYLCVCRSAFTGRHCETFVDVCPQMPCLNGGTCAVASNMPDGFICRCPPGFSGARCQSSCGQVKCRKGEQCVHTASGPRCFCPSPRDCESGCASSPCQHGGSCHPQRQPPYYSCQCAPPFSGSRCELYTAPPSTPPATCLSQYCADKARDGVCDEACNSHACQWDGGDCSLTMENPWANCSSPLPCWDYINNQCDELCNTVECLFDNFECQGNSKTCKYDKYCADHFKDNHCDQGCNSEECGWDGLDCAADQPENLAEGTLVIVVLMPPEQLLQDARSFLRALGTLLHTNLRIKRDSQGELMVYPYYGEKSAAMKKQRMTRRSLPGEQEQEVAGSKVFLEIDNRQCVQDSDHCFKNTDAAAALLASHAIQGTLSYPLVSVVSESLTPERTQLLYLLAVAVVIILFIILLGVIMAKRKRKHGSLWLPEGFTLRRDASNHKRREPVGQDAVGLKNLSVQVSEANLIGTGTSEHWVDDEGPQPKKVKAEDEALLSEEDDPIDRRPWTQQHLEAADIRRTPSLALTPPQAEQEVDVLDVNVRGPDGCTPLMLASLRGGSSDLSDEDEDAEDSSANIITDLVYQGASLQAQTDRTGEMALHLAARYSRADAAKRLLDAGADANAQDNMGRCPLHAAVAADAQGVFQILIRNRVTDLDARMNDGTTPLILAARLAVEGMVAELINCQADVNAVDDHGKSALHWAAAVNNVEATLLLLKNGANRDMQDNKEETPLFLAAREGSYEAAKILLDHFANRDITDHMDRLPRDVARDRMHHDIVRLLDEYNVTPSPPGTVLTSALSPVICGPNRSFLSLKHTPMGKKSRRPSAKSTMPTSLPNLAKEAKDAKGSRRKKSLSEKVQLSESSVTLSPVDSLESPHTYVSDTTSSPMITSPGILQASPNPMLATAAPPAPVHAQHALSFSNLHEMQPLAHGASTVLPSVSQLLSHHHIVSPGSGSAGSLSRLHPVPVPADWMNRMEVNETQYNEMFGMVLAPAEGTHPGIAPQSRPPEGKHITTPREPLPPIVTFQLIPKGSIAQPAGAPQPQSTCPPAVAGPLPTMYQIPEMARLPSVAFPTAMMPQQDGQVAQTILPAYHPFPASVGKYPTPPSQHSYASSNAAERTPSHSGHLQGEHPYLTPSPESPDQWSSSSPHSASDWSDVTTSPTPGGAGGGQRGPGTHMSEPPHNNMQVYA
# Chain of Pro-neuregulin-1, membrane-bound isoform (Homo sapiens) (Q02297 whole entry, looked up, the tested form may be a part, canonical isoform): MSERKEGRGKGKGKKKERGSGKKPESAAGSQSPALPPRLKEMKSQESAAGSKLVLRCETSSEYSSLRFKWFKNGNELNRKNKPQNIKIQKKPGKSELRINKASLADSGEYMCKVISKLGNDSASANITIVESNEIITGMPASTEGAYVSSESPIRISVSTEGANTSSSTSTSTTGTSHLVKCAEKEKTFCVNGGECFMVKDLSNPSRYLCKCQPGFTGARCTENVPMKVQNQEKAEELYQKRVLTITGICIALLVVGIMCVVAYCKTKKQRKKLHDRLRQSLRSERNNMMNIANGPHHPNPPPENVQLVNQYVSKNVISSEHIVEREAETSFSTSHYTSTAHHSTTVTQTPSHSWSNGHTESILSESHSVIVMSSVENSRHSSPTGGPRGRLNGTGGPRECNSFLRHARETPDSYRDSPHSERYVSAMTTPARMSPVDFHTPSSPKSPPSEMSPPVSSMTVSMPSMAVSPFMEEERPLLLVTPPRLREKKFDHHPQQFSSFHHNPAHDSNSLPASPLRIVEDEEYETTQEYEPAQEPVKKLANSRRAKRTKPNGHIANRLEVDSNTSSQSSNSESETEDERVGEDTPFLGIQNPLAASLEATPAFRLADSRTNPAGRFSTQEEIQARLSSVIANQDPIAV
SMILES,composite z-score [1],composite z-score [2],composite z-score [3],composite z-score [4],composite z-score [5],composite z-score [6],composite z-score [7],z-score [8],composite z-score [9],composite z-score [10]
CC(C)OC(=O)C=C1C[C@@H](c2cccc(C(F)(F)F)c2)O[C@@H](c2cccc(C(F)(F)F)c2)O1,0.0946 and 0.128,0.297 and 1.36,0.0043 and -0.13,0.884 and -0.153,-0.27 and -0.628,1.13 and 0.36,1.01 and 1.08,-0.0881 (inactive) and -0.227 (inactive),-0.0032 and -0.598,-0.236 and -0.253
CC[C@@H]1C(Sc2ccccc2)C(C(=O)O)[C@H](c2ccc(C)cc2)N1S(=O)(=O)c1ccc(C)cc1 (stereo not given in full),0.249 and -0.499,0.364 and -0.0981,0.0013 and 0.166,0.579 and 0.288,1.56 and 1.12,1.82 and 1.91,1.39 and 1.2,-3.66 (inactive) and -3.89 (inactive),0.254 and 1.05,-0.179 and -0.0994
CC(C)[Si]1(C(C)C)OCc2cc(CCCc3cc4c(c(CCc5ccccc5)n3)[Si](C(C)C)(C(C)C)OC4)nc(CCc3ccccc3)c21,-0.0088 and -0.516,0.0696 and 0.445,-0.105 and -0.12,-0.841 and 0.402,-0.0702 and 0.469,-0.429 and -0.0826,-0.688 and 0.277,-0.712 (inactive) and 0.124 (inactive),-0.0006 and 0.0171,0.141 and 0.065
O=C1[C@H]2[C@H]3[C@H](O)[C@H](O)CC(=NOCc4ccccc4)[C@H]3CC[C@H]2C(=O)N1Cc1ccccc1,-0.51,0.887,-0.109,0.186,0.189,-0.226,-0.263,0.224 (inactive),0.223,-0.274
CCCNC(=O)OC[C@H]1O[C@H](CCON=C(C)CCN2CCc3nc(-c4ccccc4)c(-c4ccccc4)cc3C2)C=C[C@@H]1Oc1ccc(OC)cc1,-0.369,0.0379,-0.116,0.118,-0.247,0.48,0.524,0.198 (inactive),0.142,-0.0994
Cc1ccc(S(=O)(=O)N[C@@H]2COC(=O)CC=C[C@@H](C)[C@@H]3C=C[C@H](O)[C@@H](COC(=O)CC=C[C@H]2C)O3)cc1,-0.534 and -0.776,1.1 and 0.792,-0.131 and -0.175,0.0127 and 0.11,-0.557 and 0.111,-0.22 and -0.195,0.0077 and 0.324,0.132 (inactive) and 0.646 (inactive),0.101 and 0.0406,0.0243 and -0.26
C=CCN(CCCC)C(=O)C(c1cccs1)N(C(=O)/C=C\C(=O)O)c1ccc(CCO)cc1 (stereo not given),0.655 and 1.21,0.005 and 0.531,-0.0493 and -0.166,0.115 and -1.62,-1.83 and -2.34,0.863 and -0.409,0.867 and -0.0384,1.61 (inactive) and 1.37 (inactive),-0.498 and -1.07,-0.137 and -0.296
COC(=O)C1=C(C)N(Cc2ccccc2)C2=C(C(C)=O)[C@H](c3ccccc3)[C@@](O)(C(=O)OC)C(=O)N2[C@@H]1c1ccccc1,-0.449 and -0.481,0.468 and -0.61,-0.129 and -0.139,0.778 and -0.338,0.691 and 0.083,0.595 and -0.445,1.18 and -1.44,-2.61 (inactive) and -1.77 (inactive),0.277 and -0.201,0.0515 and -0.281
Cc1ccc(S(=O)(=O)N[C@H]2COC(=O)[C@@H](C)COC(=O)[C@H](C)NC(=O)CC=C[C@H]2C)cc1,-0.574,1.03,-0.116,0.604,0.192,-0.476,-0.132,0.691 (inactive),-0.154,-0.0618
CC(CO)N1C(=O)[C@@H]2C3C(=O)OCCC=C[C@H]3OC23C=CCN(c2ccc4ccccc4c2)C(=O)[C@@H]13 (stereo not given in full),0.265 and -1.11,-1.36 and -0.483,-0.0689 and -0.36,-0.282 and -0.642,-0.704 and -1.04,0.0944 and 1.21,0.713 and 1.19,0.544 (inactive) and 1.81 (inactive),-0.0414 and 0.226,-0.388 and -0.937
